# Most compounds without a hit are left out; they make up all but 19% or so of the library.
# BCR signal inh: blocks chronic active B-cell receptor signaling; ABC-DLBCL IkBa-CBG/CBR reporter, luminescence ratio, 4 h; Potency, µM (series often up to 46.1 µM), usual class: inhibitors; 0.05% of 340,000 active; AID 493014; active means well fitted inhibition curve with a large enough effect in the signal ratio, with a control signal flat, not every such curve was filed as active; inconclusive means small, poorly fitted or top-dose-only effect, or effect the other way, or a change in a side signal; the % refers to the signal ratio
#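 Cell line TMD8 (human ABC DLBCL), stably expressing tet-inducible CBG68-IkBa fusion and CBR; IMDM/0.5% FBS; cpd up to 46 uM; dox induction, 4 h, 37C/5% CO2; dual luminescence; green/red ratio; MG132 control.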
# IL1B secr inh: inflammasome signaling inhibition, IL-1 beta readout; THP-1 LPS/ATP IL-1B secretion, AlphaLISA, 16 h; active compounds read low; activity change, % at 57.5 µM; 4.7% of 360,000 active; AID 743279; in the data active means activity change below about -50%; inconclusive means mostly about -30% to -49%
#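 THP-1 cells pretreated 1 hr with compounds (up to 57.5 uM final), then stimulated with LPS (250 ng/mL final) plus ATP (1.25 mM final); secreted IL-1B measured by AlphaLISA after 16 hr, decreased signal indicating inhibition.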
# DT40 TDP1 CPT: growth inhibition of DT40 Tdp1-/-;hTDP1 cells with camptothecin (screen for TDP1 inhibitors). chicken DT40 Tdp1-/-;hTDP1 cells + 20 nM CPT, ATP luminescence, 48 h. Potency, µM (titrated, usually from 46.2 µM), actives largely listed as inhibitors. 12% of 420,000 active. AID 686979; further: nearly all actives have a fitted effect of over 55% in size
#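 Chicken DT40 Tdp1-/- cells stably complemented with human TDP1 were seeded at 400 cells/well in medium containing 20 nM camptothecin, exposed to pin-transferred compounds, and grown at 37 °C for at least 48 hr. Viability was read as ATP luminescence.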
# TDP1 cell noCPT: qHTS for Inhibitors of human tyrosyl-DNA phosphodiesterase 1 (TDP1): qHTS in cells in absence of CPT; DT40 Tdp1-/- hTDP1 cells, no CPT, ATP luminescence, 48 h; Potency, µM (highest dose often 46.2 µM), actives largely listed as inhibitors; 15% of 420,000 active; further: nearly all actives have a fitted effect of over 55% in size
#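 Cells were dispensed at 400 per well, compounds added by pin tool, plates incubated ≥48 hr at 37 °C, then CellTiter-Glo added for 30 min at room temperature before luminescence reading. Line: DT40 Tdp1-/- complemented with hTDP1; camptothecin omitted.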
# MCF10A rerep: induces DNA re-replication in MCF 10a normal breast cells. MCF 10A DNA re-replication, Hoechst nuclear intensity, 48 h. Potency, µM (highest dose often 46.1 µM), most hits filed as activators. 2.9% of 350,000 active. AID 624296; further: nearly all actives have a fitted effect of over 50% in size
# SW480 rereplic: inducers of DNA re-replication in SW480 colon cancer cells | SW480 DNA re-replication, Hoechst DNA content imaging, 48 h | Potency, µM (titrated, usually from 46.1 µM), hits mostly activators | 1.8% of 340,000 active | AID 624297; further: nearly all actives have a fitted effect of over 55% in size
#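 Cells (250 per well) received 23 nL compound or DMSO by pin tool and were kept 48 hr at 37 C, 5% CO2. Nuclei were then stained with Hoechst for 40 min and scanned for DNA content.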
# Numbers stand for hits; 0 = inactive; ? = inconclusive; - = no result given; ! = a repeat was not active. Unless noted, the call rests on the fitted dose curve; in most records, active means well fitted curve in the direction sought with a large enough effect; inconclusive means small, poorly fitted or top-dose-only effect, or another doubt; inactive means no such curve, though single readings can be large; an effect the other way counts as inactive or inconclusive.
SMILES,BCR signal inh,IL1B secr inh,DT40 TDP1 CPT,TDP1 cell noCPT,MCF10A rerep,SW480 rereplic
CCOC(=O)CCNC(=O)N1CCCC(N(C)CCc2ccc(OC)c(OC)c2)C1 (centres undefined),0,0,0,0,0,0
Oc1c(C(c2ccccc2)N2CCCCC2)ccc2ccccc12 (centres undefined),-,0,18µM,?,-,-
c1csc(-c2nc3ccccn3c2NC2CCCCC2)c1,?,-86,?,?,?,0
Cc1ccc(-c2cc(C(=O)N(C)Cc3cnn(C)c3C)c3cc(Br)ccc3n2)cc1,?,0,7.3µM,10µM,16µM,0
Cc1nc(N2CCN(C(=O)c3ccc(Cl)cc3)CC2)c(C#N)c2c1COC(C)(C)C2,0,0,29.1µM,?,0,0
CCc1ccccc1NC(=O)C1CCCN(S(=O)(=O)c2ccc3[nH]c(=O)ccc3c2)C1 (centres undefined),-,-,0,0,-,-
CCN1CCc2c(sc(-n3cccc3)c2C(C)NC(=O)Nc2cc(Cl)c(OC)cc2OC)C1 (centres undefined),-,-,18µM,18µM,-,-
CCCC(=O)c1ccc(N2CCN(C(=O)c3ccccc3Br)CC2)c(F)c1,0,0,18µM,13µM,?,0
Nc1nccc(/C=C/c2c(Cl)cccc2Cl)n1,?,-,0,?,?,?
C=C(C)CNC(=S)NNC(=O)c1cc(C)oc1C,0,0,0,0,0,0
CCCNS(=O)(=O)c1cc2c3c(c1)CCN3C(=O)CC2,0,0,0,0,0,0
CCN(CC)C(=O)CSc1nnc(-c2ccccn2)n1Cc1ccccc1,0,0,0,0,0,0
Cc1oc(-c2ccccc2Cl)nc1CSCC(=O)O,0,0,0,0,0,0
O=C(CCCc1ccccc1)NCCS(=O)(=O)N1CCN(c2ccccc2)CC1,-,0,?,?,-,-
O=c1c2sc3nc(N4CCOCC4)c4c(c3c2ncn1-c1ccccc1)CCCC4,0,-60,?,?,0,0
COc1cccc(COc2cc3ccccc3nc2C)c1,0,0,10µM,9.2µM,0,0
O=C(COC(=O)/C=C/c1ccccc1)NC1CCCCC1,0,0,0,0,0,0
Fc1ccc(-c2nc(-c3c[nH]c4ccccc34)cs2)cc1,-,-,0,0,-,-
CCOC(=O)c1cc2c(c(-c3ccccc3)n1)[C@H](CCO)N(S(=O)(=O)C(C)(C)C)C2,-,0,0,0,0,0
Cc1ccc(Cl)c2sc(N3CCN(C(=O)c4ccco4)CC3)nc12,0,?,?,16µM,?,0
Cc1oc(-c2cccc(Cl)c2)nc1CSCC(=O)O,?,0,16µM!,29µM!,0,0
CCSC1=NC(C)(C)C=C(C)N1,0,0,0,0,0,0
CC(OC(=O)c1ccc(Br)o1)C(=O)NCC1CCCCC1 (centres undefined),0,0,0,?,0,0
CSc1ccc(C(=O)C2CCCN(C(=O)c3cc4cc(F)ccc4[nH]3)C2)cc1 (centres undefined),?,-62.8,18.4µM,18.4µM,0,?
Cc1ccc(-c2cc(-c3ccccc3Cl)c(C#N)c(N)n2)o1,0,?,?,?,?,?
SMILES,BCR signal inh,IL1B secr inh,DT40 TDP1 CPT,TDP1 cell noCPT,MCF10A rerep,SW480 rereplic
C[C@H](CO)N1C[C@H](C)[C@@H](CN(C)S(=O)(=O)c2cn(C)cn2)Oc2cc(Br)ccc2S1(=O)=O,-,0,0,?,-,-
COc1ccc(OC2CCN(S(=O)(=O)c3ccc(C(C)=O)cc3)CC2)cc1,0,0,?,0,?,0
CC(C)(C)NCCC(O)c1cc(C(F)(F)F)nc2c(C(F)(F)F)cccc12 (centres undefined),-,-87.6,20.6µM,16.4µM,0,?
C=CCn1c(SCC(=O)c2ccccc2)nnc1-c1cc2ccccc2o1,0,0,23µM,?,0,0
COC(=O)CCNC(=O)c1ccc2nc(Cc3ccc(OC)c(OC)c3)oc2c1,0,0,?,0,0,0
COc1ccc(CCN2C(=O)CCC3=C2CCC3=O)cc1OC,-,0,0,0,-,-
CCC(=O)N1CCc2cc(Br)cc(S(=O)(=O)NCCc3ccc(OC)c(OC)c3)c21,-,-,0,0,-,-
CCOc1ccccc1CNCCNC(=O)c1nonc1N,0,0,?,25.9µM!,0,0
CC(=O)Nc1ccc(SC[C@H](Cc2ccccc2)N2CC[C@@H](O)CCC2=O)cc1,0,0,0,0,0,0
Cc1ccc(NC(=O)NCc2c(-n3cccc3)sc3c2CCCC3)c(Cl)c1,-,-,?,23µM,-,-
CCCC(=O)c1ccc(N2CCN(S(=O)(=O)c3ccc(C)cc3)CC2)c(F)c1,0,0,?,7.1µM,0,0
CC(=O)Nc1ccc(Nc2ccc3c4c(cc(=O)n3C)-c3ccccc3C(=O)c24)cc1,0,?,0,6.51µM,0,0
COc1ccc(S(=O)(=O)Nc2cccc(N(C)S(C)(=O)=O)c2)cc1Br,0,0,?,20.6µM,0,0
CCn1c(=O)n(CC)c2cc(N3CCCC3)c(NC(=O)c3cccc(Cl)c3)cc21,0,0,15µM,9.2µM,?,0
OC(CNCc1ccccn1)c1ccccc1 (centres undefined),0,0,0,?,0,0
CCc1nc2c(OCc3ccc(F)c(F)c3)cccn2c1N(C)C(=O)c1cccs1,-,0,?,23µM,-,-
COc1ccccc1C(=O)NCc1ccc2c(c1)CCN2C(=O)c1ccncc1,0,-,?,?,-,-
CCS(=O)(=O)c1ncc(Cl)c(C(=O)Nc2c(C(=O)c3ccc(C)cc3)oc3ccccc23)n1,-,-,1.6µM,1.6µM,-,-
COc1ccc(C2(CNC(=O)Cc3ccccc3)CCCC2)cc1OC,0,0,?,13µM,0,0
CCCOC(=O)N[C@@H]1C(=O)N2C(C(=O)OCCC)=C(C)CS[C@H]12,0,0,0,?,0,0
Cc1ccsc1CCN1C(=O)N(c2ccc(F)cc2)C(=O)C1CC(=O)Nc1ccccc1 (centres undefined),-,-,?,23.1µM,-,-
O=C(N/N=C/c1ccc(O)c([N+](=O)[O-])c1)C(O)(c1ccccc1)c1ccccc1,?,0,?,2.91µM,0,0
COC(=O)c1sccc1S(=O)(=O)N(CC(=O)Nc1c(C)cccc1C)c1ccc(C)c(C)c1,-,-,16µM,0,-,-
CC(=O)c1cc(-c2ccccc2)n(CCC(=O)NC(C)c2ccccc2)c1C (centres undefined),0,-,?,?,-,-
CCOC(=O)c1cc2c(C)n(-c3ccc(OCC)cc3)c(C)c2ccc1=O,0,0,25.9µM,14.6µM,0,0
CCC(CC)C(=O)N(C)c1c(C)nc2c(OCc3ccc(Cl)cc3Cl)cccn12,-,?,4.6µM,3.7µM,-,-
COc1ccc(/C=C2\SC(=S)N(CC(=O)N3CCN(C)CC3)C2=O)cc1,0,0,?,20.6µM,?,0
c1ccc(Nc2scc(-c3ccccc3)[n+]2Cc2ccco2)cc1,?,0,16.4µM,23.1µM,0,0
